From PubChem BioAssay (NCATS)
Records with an inconclusive call do not appear. Activity calls are given as the source filed them. The call rests on the fitted dose curve.

Legend:
[1] = Primary qHTS for inhibitors of SARS-S pseudo-typed particle cell entry (AID 1479145); further: nearly all actives have a fitted effect of over 45% in size
[2] = Primary qHTS for Huh7 cytotoxicity: counterscreen for inhibitors of MERS-S pseudotyped particle cell entry (AID 1479147)
[3] = Primary qHTS for inhibitors of MERS-S pseudo-typed particle cell entry (AID 1479149); further: nearly all actives have a fitted effect of over 60% in size
[4] = Primary qHTS for Vero E6 cytotoxicity: counterscreen for inhibitors of SARS-S pseudo-typed particle cell entry (AID 1479150)

Measured: Potency

CCNC(=O)NCCCOc1cccc(CN2CCCCC2)c1
inactive: all assays above

Oc1ccc(CCNCCCCCCNCCc2ccccc2)cc1O
inactive: all assays above

CN(C)CCn1nnnc1SCC1=C(C(=O)O)N2C(=O)[C@@H](NC(=O)Cc3csc(N)n3)[C@H]2SC1
inactive: all assays above

CCN(CC)C(=O)c1cccc(C)c1
inactive: all assays above

C/C=C/c1ccc(O)c(OC)c1
inactive: all assays above

O=c1ccc2ccccc2o1
inactive: all assays above

CC(=O)OCC1=C(C(=O)O)N2C(=O)[C@@H](NC(=O)CSc3ccncc3)[C@H]2SC1
inactive: all assays above

C[C@@H]1CCN(C(=O)[C@H](CCCN=C(N)N)NS(=O)(=O)c2cccc3c2NC[C@H](C)C3)[C@@H](C(=O)O)C1
inactive: all assays above

O=C(O)c1cn(-c2ccc(F)cc2)c2cc(N3CCNCC3)c(F)cc2c1=O
inactive: all assays above

COc1ccc2c(c1)c(CC(=O)OCC(=O)O)c(C)n2C(=O)c1ccc(Cl)cc1
inactive: all assays above

CC(C)(C)CC(=O)OCC(=O)[C@@]1(O)CC[C@H]2[C@@H]3CCC4=CC(=O)C=C[C@]4(C)[C@H]3[C@@H](O)C[C@@]21C
inactive: all assays above

C#C[C@]1(O)CC[C@H]2[C@@H]3[C@H](C)CC4=C(CCC(=O)C4)[C@H]3CC[C@@]21C
inactive: all assays above

NS(=O)(=O)c1cc2c(cc1Cl)NC(C1CC3C=CC1C3)NS2(=O)=O (centres undefined)
inactive: all assays above

CCOc1cc(N)c(Cl)cc1C(=O)NCC1CN(Cc2ccc(F)cc2)CCO1 (centres undefined)
inactive: all assays above

Cc1cc(C(C)(C)C)c(O)c(C)c1CC1=NCCN1
inactive: all assays above

NS(=O)(=O)c1ccc(N2CCCCS2(=O)=O)cc1
inactive: all assays above

CN(CCCN1c2ccccc2CCc2ccccc21)CC(=O)c1ccc(Cl)cc1
inactive: all assays above

CCC(=O)O[C@]1(C(=O)COC)[C@@H](C)C[C@H]2[C@@H]3CCC4=CC(=O)C=C[C@]4(C)C3(F)[C@@H](O)C[C@@]21C (some centres undefined)
inactive: all assays above

O=C(O)CCC(=O)c1ccc(-c2ccccc2)cc1
inactive: all assays above

CCN(CC)CCNC(C(=O)OCCC(C)C)c1ccccc1 (centres undefined)
inactive: all assays above

Oc1cccc(-c2c3nc(c(-c4cccc(O)c4)c4ccc([nH]4)c(-c4cccc(O)c4)c4nc(c(-c5cccc(O)c5)c5ccc2[nH]5)CC4)C=C3)c1
inactive: all assays above

Cc1[nH]c(C)c(Cl)c(=O)c1Cl
inactive: all assays above

CCOC(=O)c1ccc(NC(=O)CN2CCCCC2)cc1
inactive: all assays above

CCC(=O)O[C@]1(C(=O)SCF)[C@H](C)C[C@H]2[C@@H]3C[C@H](F)C4=CC(=O)C=C[C@]4(C)[C@@]3(F)[C@@H](O)C[C@@]21C
inactive: all assays above

CNC(=O)Oc1ccc2c(c1)[C@]1(C)CCN(C)[C@@H]1N2C
inactive: all assays above

CC1=C(C)C(=O)C(C(CCCCCC(=O)O)c2ccccc2)=C(C)C1=O (centres undefined)
inactive: all assays above

C#C[C@]1(OC(C)=O)CC[C@H]2[C@@H]3CCC4=C/C(=N/O)CC[C@@H]4[C@H]3CC[C@@]21CC
inactive: all assays above

CCCCOc1ccc(OCCCN2CCOCC2)cc1
inactive: all assays above

CC[N+](CC)(CC)CCOC(=O)C(C1CCCC1)C1CCCC1
inactive: all assays above

CC1(C)[C@H](C(=O)O)N2C(=O)C[C@H]2S1(=O)=O
inactive: all assays above

CC(=O)OCC(=O)[C@@]1(O)CCC2C3CCC4=CC(=O)CC[C@]4(C)C3[C@@H](O)C[C@@]21C (some centres undefined)
inactive: all assays above
